PubChem BioAssay (NCI)
The panel holds about 79,000 compounds, 15% with a hit somewhere; the sample as a whole holds those more often. Cut-off read from the data, not from the text of the source: active = growth inhibition above about 70%; inactive = the rest. Where a SMILES comes first, the peptide text is derived from it. The star is where a group is joined. Boc = CC(C)(C)OC(=O)*

Key:
[1] = NCI Yeast Anticancer Drug Screen. Data for the rad50 strain (AID 155);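 note: 0% = growth of vehicle-only cultures of the same strain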; settings: S. cerevisiae rad50 strain growth inhibition; at 50.0 µM; active compounds read high
Procedure, shortened: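 Cells are treated with compound, grown, and their growth is then scored against vehicle-only cultures of the same repair-deficient yeast strain.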

[2] = NCI Yeast Anticancer Drug Screen. Data for the mec2-1 strain (AID 157); settings: S. cerevisiae mec2-1 strain, at 50.0 µM, active compounds read high
Procedure, shortened: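 Strain: mec2-1 (DNA repair/cell cycle alteration). Compound exposure, then growth measured; inhibition expressed relative to vehicle.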

[3] = NCI Yeast Anticancer Drug Screen. Data for the sgs1 mgt1 strain (AID 161);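 note: 0% = growth of cultures given vehicle only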; settings: S. cerevisiae sgs1 mgt1 strain, at 50.0 µM, active compounds read high
Procedure, shortened: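 Test agents were incubated with a DNA-repair-mutant yeast strain. Growth was then read and compared against vehicle-treated controls.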

[4] = NCI Yeast Anticancer Drug Screen. Data for the cln2 rad14 strain (AID 165);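 note: 0% = growth equal to vehicle treated cultures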; settings: S. cerevisiae cln2 rad14 strain, at 50.0 µM, active compounds read high
Procedure, shortened: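 Compounds are applied to the cln2 rad14 yeast strain, and growth is then compared with that of vehicle-treated cultures to give inhibition.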

[5] = NCI Yeast Anticancer Drug Screen. Data for the bub3 strain (AID 167); settings: S. cerevisiae bub3 mutant strain, at 50.0 µM, active compounds read high
Procedure, shortened: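 Part of a panel of yeast mutants defective in DNA damage repair or cell cycle regulation. Each strain is grown with compound, and inhibition is calculated relative to solvent-treated cultures.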

[6] = NCI Yeast Anticancer Drug Screen. Data for the mlh1 rad18 strain (AID 175); settings: S. cerevisiae mlh1 rad18 strain growth inhibition; at 50.0 µM; active compounds read high
Procedure, shortened: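 Read-out is yeast growth inhibition, calculated against vehicle-only controls. The compound was applied to a strain engineered with DNA damage repair alterations.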

Measured: growth inhibition

CCCCCCCCCCCCCCCCOCC(COP(=O)(O)OCC1OC(n2cc(CC)c(=O)[nH]c2=O)CC1O)OC(=O)CCCCCCCCCCCCCCC (stereo not drawn)
inactive: [1] -0.45% | [2] -5.55% | [3] 5.25% | [4] 3.15% | [5] -15.1% | [6] -65%

COCCCCCC(=O)OC
inactive: [1] 5.05% | [2] 17.1% | [3] 6.4% | [4] 4.5% | [5] -7% | [6] 0.5%

O=C(O)C1=C(C(=O)O)C2CCC1C2
inactive: [1] -25.1% | [2] -33.5% | [3] -23.2% | [4] 2.65% | [5] -11.8% | [6] -14.4%

COC(=O)CNC(=O)C(CC(C)C)NC(=O)C(CC(C)C)NC(=O)OC(C)(C)C (stereo not drawn) (Boc-Leu-Leu-Gly-OMe; configuration not given here)
inactive: [1] 42.2% | [2] 1.65% | [3] 32.1% | [4] 10.5% | [5] -0.6% | [6] 15.8%

COc1ccc2c(c1)C1(C)CCCC(C)(CN=C=O)C1CC2 (stereo not drawn)
inactive: [1] 3.55% | [2] 14.4% | [3] -4.75% | [4] 4.8% | [5] -11.9% | [6] -1.95%

Cc1cc2nnc(-c3cccc([N+](=O)[O-])c3)n2c2nnnn12
inactive: [1] 25% | [2] 31.1% | [3] 21.6% | [4] 66.7% | [5] 37.8% | [6] 36.7%

Cc1oc2cc(O)ccc2c(=O)c1-c1ccccc1Br
inactive: [1] 9.85% | [2] 24.9% | [3] 17.4% | [4] -24.6% | [5] 15.9% | [6] 27.4%

CC(C)N(CC(c1ccccc1)C(O)(c1ccccc1)c1ccccc1)C(C)C (stereo not drawn)
inactive: [1] 16.1% | [2] 8% | [3] 17.5% | [4] 26.8% | [5] -0.75% | [6] 32.3%

Nc1n[nH]c(=S)n1Cc1ccccc1
inactive: [1] -21.8% | [2] -10% | [3] -27.1% | [4] -18.2% | [5] -14.6% | [6] -10.7%

C/C(=N/O)c1ccc(C(F)(F)F)cc1
inactive: [1] -5.25% | [2] -15.6% | [3] -18.8% | [4] -17.9% | [5] -48.5% | [6] -2.15%

C=CCOc1ccc(S(=O)(=O)c2ccc(OCC=C)cc2)cc1
inactive: [1] 3.55% | [2] -7.9% | [3] -2.55% | [4] -27.7% | [5] 8.2% | [6] -4.35%

CC1(C)OS2(OC(C)(C)c3ccccc32)c2ccccc21
inactive: [1] -10.2% | [2] 6.85% | [3] 6.5% | [4] 8.75% | [5] 6.3% | [6] 7.65%

Cc1ccc(S(=O)(=O)N/N=C/C(C)c2cccnc2)cc1 (stereo not drawn)
inactive: [1] -9% | [2] 6.8% | [3] 4% | [4] 13.6% | [5] 5.9% | [6] 7.05%

O=c1c(N2CCOCC2)c(N2CCOCC2)c1=O
inactive: [1] -21.6% | [2] -22.9% | [3] 0.25% | [4] 15.4% | [5] -24.4% | [6] -1.1%

COC1OC(CCl)C(Cl)C(Cl)C1O (stereo not drawn)
inactive: [1] 17.7% | [2] -7.85% | [3] 4.55% | [4] -44.2% | [5] 5.9% | [6] 4.8%

Nc1ccc([N+](=O)[O-])cc1C(=O)O
inactive: [1] 5.1% | [2] 0.9% | [3] -6.8% | [4] -15.7% | [5] 3.05% | [6] 0%

O=C(CC(CC(=O)Oc1c(Br)cc(Br)cc1C(=O)O)C(=O)Oc1c(Br)cc(Br)cc1C(=O)O)Oc1c(Br)cc(Br)cc1C(=O)O
inactive: [1] -17.4% | [2] -23.4% | [3] -10% | [4] 8.7% | [5] -24% | [6] -5.6%

CCN(CC)CC(O)c1ccc2c(ccc3ccccc32)c1 (stereo not drawn)
inactive: [1] 12.5% | [2] -5% | [3] 9.2% | [4] -32% | [5] -3.45% | [6] 12%

CCC(C(C)=O)C(C)=O
inactive: [1] -46.2% | [2] -71.5% | [3] -43.5% | [4] -24.2% | [5] -56.6% | [6] -34.4%

O=C1Cc2c(c3ccccc3c3ccccc23)C1
inactive: [1] 20.9% | [2] 7.5% | [3] -4.1% | [4] -41% | [5] 4% | [6] 20.9%

Cc1cc([N+](=O)[O-])ccc1N=NC(=O)NNc1ccc([N+](=O)[O-])cc1C
inactive: [1] -0.45% | [2] 5.1% | [3] 8.35% | [4] -33.1% | [5] 4.15% | [6] 23.2%

CC(C)N(CCSC(=O)N1c2ccccc2Sc2cccnc21)C(C)C
inactive: [1] -2% | [2] 0.8% | [3] -18.9% | [4] -12.3% | [5] 1.45% | [6] 1.6%

CCn1cc(C(=O)O)c(=O)c2ccc(-c3cn[nH]c3C)nc21
inactive: [1] 44.5% | [2] 34.1% | [3] 34.6% | [4] 4.45% | [5] 12.2% | [6] 29.9%

FC12CCC(c3ccccc3)(CC1)CC2
inactive: [1] 11.8% | [2] -8.55% | [3] -4% | [4] -30.1% | [5] -3.5% | [6] -7.4%

COc1ccccc1-n1c(C)nc2c(cnn2CN2CCCCC2)c1=O
inactive: [1] 0.85% | [2] -6.4% | [3] 12.3% | [4] -0.7% | [5] 0.95% | [6] 12%

CC(NC(=O)C(NC(=O)c1ccc[n+](Cc2ccccc2)c1)C(C)C)C(N)=O (stereo not drawn)
inactive: [1] 0.45% | [2] 8.05% | [3] -2.6% | [4] -6.2% | [5] -1.95% | [6] 23.4%

CC1(C)C(C(=O)/C=C2\Nc3ccccc3C2(C)C)=Nc2ccccc21
inactive: [1] -19.5% | [2] -5.65% | [3] -2.05% | [4] -26.7% | [5] -29.4% | [6] -7.85%

CCC(=O)c1cccc(-c2ccccc2)c1CC
inactive: [1] 17.9% | [2] -7% | [3] 15.9% | [4] 4.05% | [5] -22.6% | [6] 12.9%

O=c1c2c3c(sc2nc2n1N=CN(c1ccc(Cl)cc1)C2)CCCC3
inactive: [1] 8.7% | [2] 6% | [3] 7.7% | [4] -5.45% | [5] -4.7% | [6] -32%

C=CCCCCCCCCO
inactive: [1] -12.1% | [2] -3.6% | [3] 8.3% | [4] -13% | [5] -10% | [6] -8.6%

O/N=C/c1ccccn1
inactive: [1] -0.95% | [2] -31.9% | [3] -5.6% | [4] 6.85% | [5] -9.5% | [6] 0%

CCCCNC(=S)/N=C/c1c(O)cc(C)oc1=O
inactive: [1] -16.6% | [2] -25.9% | [3] -24.1% | [4] 2.25% | [5] -14.6% | [6] 2.75%

COCC(O)CN1CCN(c2ccccc2OC)CC1 (stereo not drawn)
inactive: [1] -16.5% | [2] -16.6% | [3] -7.3% | [4] -14.2% | [5] 25.6% | [6] -13.2%

CCCOC(=O)C1(C)CCC(=O)O1 (stereo not drawn)
inactive: [1] 3.7% | [2] 6.1% | [3] 23.4% | [4] -19.9% | [5] -13.2% | [6] -8.85%

COc1ccc(C(=O)/C=C/c2ccc(OCC(=N)N)cc2)cc1
inactive: [1] -31.1% | [2] -38.6% | [3] -18.8% | [4] -27.4% | [5] -15.8% | [6] -23.6%

CCC(C(=O)c1ccccc1)c1cccc2c1N(C(C)=O)CC2 (stereo not drawn)
inactive: [1] 0.05% | [2] 6.9% | [3] -7.5% | [4] -5.6% | [5] 11.2% | [6] 20.1%

CCc1cc(C(C)(C)C)cc(C(C)(C)C)c1O
inactive: [1] 23.6% | [2] 18.4% | [3] -5.75% | [4] 6.05% | [5] 21.4% | [6] 2.2%

NC(=O)c1cc(Cl)c(N)c(Cl)c1
inactive: [1] 8.2% | [2] -7.65% | [3] -11.6% | [4] -5.25% | [5] -12.4% | [6] -11.8%
